Drawing on PubChem BioAssay (Tox21), this text covers Potency and activity change for 49 molecules.

The assay deals with Gonadotropin-releasing hormone receptor (Homo sapiens) (UniProt P30968). The assay can be described thus: Human gonadotropin-releasing hormone receptor (GnRHR) small molecule agonists, calcium flux assay in GnRHR-HEK293 cells (AID 1920063). Also: nearly all actives have a fitted effect of over 35% in size. The conditions noted are these: calcium flux fluorescence, agonist mode; series mostly up to 57.6 µM. The procedure, abridged: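 Agonist mode: compounds at 15 concentrations, in triplicate, went onto calcium dye-loaded GnRHR-HEK293 cells. Intracellular calcium was then followed as 480/540 nm fluorescence at 1 s intervals over 3 min.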

Values without a mark were called inactive. Entries that show only a call come without a potency. The source made the active and inactive calls. Calls follow the shape of the full dose curve.
Potency is read from the fitted curve at half-maximal effect.

Gonadotropin-releasing hormone receptor (Homo sapiens), sequence (P30968 whole entry, looked up): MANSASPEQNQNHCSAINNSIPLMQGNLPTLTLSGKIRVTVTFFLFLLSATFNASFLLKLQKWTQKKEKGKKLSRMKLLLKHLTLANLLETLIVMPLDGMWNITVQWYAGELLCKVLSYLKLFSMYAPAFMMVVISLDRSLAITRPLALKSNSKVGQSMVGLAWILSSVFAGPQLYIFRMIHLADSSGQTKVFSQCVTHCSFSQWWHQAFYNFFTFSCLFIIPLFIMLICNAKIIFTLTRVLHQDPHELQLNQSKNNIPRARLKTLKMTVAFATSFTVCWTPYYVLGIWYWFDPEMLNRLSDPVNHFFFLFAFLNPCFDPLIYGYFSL

As for `Cc1ccc(N(SC(F)(Cl)Cl)S(=O)(=O)N(C)C)cc1`, the Potency is 34.7 µM (active).
On to `C=CCC1([C@H](C)CCC)C(=O)NC(=O)NC1=O`, for which the Potency entry is “inactive”.
Take `COc1cc(CC#N)cc(OC)c1OC`: the Potency entry is “inactive”.
The same measure, in the same setting: in the case of `Nc1c(Cl)c(F)nc(OCC(=O)O)c1Cl` it was “inactive”; in that of `N#C/C(N)=C(/N)C#N`, “inactive”.
As for `N#Cc1c2ccccc2cc2ccccc12`, the Potency entry was “inactive”.
Still for that read-out and setting: in the case of `CCCCCCCCCCCCCC[P+](CCCCCC)(CCCCCC)CCCCCC` (tested in a mixture with another compound) it was “inactive”.
The same measure, in the same setting: to `C[C@]12Cc3nonc3C[C@@H]1CC[C@@H]1[C@@H]2CC[C@@]2(C)[C@H]1CC[C@]2(C)O` belongs “inactive”.
Still for that read-out and setting: to `CN(C)CCc1c[nH]c2ccc(O)cc12` belongs “inactive”.
For `COc1ccc(OC)c(C=O)c1`, the Potency result is “inactive”.
In the case of `O=C(O)C(F)(F)C(F)(F)C(F)(F)C(F)(F)C(F)(F)F`, the Potency result is “inactive”.
Same read-out and setting: in the case of `O=C(NC(=O)c1cc(F)c(F)cc1Cl)Nc1cc(F)ccc1N1CCC(C(=O)O)CC1` it was “inactive”; in that of `CCO[C@H]1O[C@@H]2OC3(C)CC[C@H]4[C@H](C)CC[C@@H]([C@H]1C)[C@@]24OO3`, “inactive”; in that of `O=C=Nc1ccc(Cl)cc1`, “inactive”.
Same read-out and setting: in the case of `Oc1ccc(C2(c3ccc(O)cc3)c3ccccc3-c3ccccc32)cc1` it was “inactive”.
On the same count and under the same terms, to `CCCC[N+](CCCC)(CCCC)CCCC` belongs “inactive”; to `C[N+](C)(C)CCOC(=O)C(O)(c1ccccc1)c1ccccc1`, “inactive”.
For the molecule `Cc1c([N+](=O)[O-])cc2c(c1[N+](=O)[O-])C(C)(C)CC2(C)C`, the Potency entry was “inactive”.
Still for that read-out and setting: to `CC(C)(COCC1CO1)COCC1CO1` (centres undefined) belongs “inactive”.
On the same count and under the same terms, to `c1csc(-c2ccc(-c3cccs3)s2)c1` belongs “inactive”; to `CCCN1CCC[C@@H]2Cc3[nH]ncc3C[C@H]21`, “inactive”; to `CC(CC(C#N)(c1ccccc1)c1ccccc1)N(C)C` (centres undefined), “inactive”.
Still for that read-out and setting: in the case of `COc1cccc([C@@]2(O)CCCC[C@@H]2CN(C)C)c1` it was “inactive”.
As to `CC(=O)OCC1=C(C(=O)O)N2C(=O)[C@@H](N)[C@H]2SC1`, the activity change is -1.33% [at 11.8 µM, stronger effect = higher value].
Take `CCCCC(CC)COP(=O)(Oc1ccccc1)Oc1ccccc1` (centres undefined): the Potency result was “inactive”.
The same measure, in the same setting: in the case of `CN/C(=N\[N+](=O)[O-])NCc1cnc(Cl)s1` it was “inactive”.
Still for that read-out and setting: to `Cc1c([N+](=O)[O-])c(C)c([N+](=O)[O-])c(C(C)(C)C)c1[N+](=O)[O-]` belongs “inactive”; to `CC(C)(C#N)C(C)(C)C#N`, “inactive”; to `CC(Cc1ccccc1)NCCCCl` (centres undefined), “inactive”.
On to `COc1cc(Cl)c(OC)cc1Cl`, for which the Potency entry is “inactive”.
The same measure, in the same setting: in the case of `CCOC(=O)c1ncn2c1CN(C)C(=O)c1c(I)cccc1-2` it was “inactive”.
On the same count and under the same terms, in the case of `[Hg+2].[I-].[I-]` it was 43.6 µM (active); in that of `O=C1c2ccccc2C(=O)C1C(=O)C(c1ccccc1)c1ccc(Cl)cc1` (centres undefined), 17.4 µM (active).
Same read-out and setting: to `O=C(Cc1ccccc1)OCc1ccccc1` belongs “inactive”; to `Oc1ccccc1Br`, “inactive”; to `N#Cc1c[nH]cc1-c1cccc2c1OC(F)(F)O2`, “inactive”.
As for `CON(C)C(=O)Nc1ccc(Br)cc1`, the Potency entry was “inactive”.
`CC(=O)[O][Pb]([c]1ccccc1)([c]1ccccc1)[c]1ccccc1`: the Potency is 30.9 µM (active).
The same measure, in the same setting: to `Cc1cc(C(C)(C)c2ccc(O)c(C)c2)ccc1O` belongs “inactive”; to `CCOC(=O)/C=C(C)/C=C/C[C@@H](C)CCCC(C)C`, “inactive”; to `ClC(Cl)=C(Cl)Cl`, “inactive”.
As to `C[C@H](N)C(=O)c1ccccc1`, the Potency entry is “inactive”.
Still for that read-out and setting: in the case of `COP(=S)(OC)Oc1c(Cl)cc(C)cc1Cl` it was “inactive”.
`COc1ccc([N+](=O)[O-])cc1O`: the Potency entry is “inactive”.
Same read-out and setting: in the case of `COCc1cnc(C2=NC(C)(C(C)C)C(=O)N2)c(C(=O)O)c1` (centres undefined) it was “inactive”; in that of `Oc1cccc(Cl)c1Cl`, “inactive”.
Regarding `CN1CCC(O)(c2ccc(F)cc2)C(C(=O)c2ccc(F)cc2)C1` (centres undefined), the Potency result was “inactive”.
As for `CC(C)Br`, the Potency entry is “inactive”.
`CC[N+]1(C)CCCC(OC(=O)C(O)(c2ccccc2)c2ccccc2)C1` (centres undefined): the Potency entry was “inactive”.
